Consider 57 molecules from PMC4336329 (PLoS ONE, 2015).

Out of some 310,000 compounds screened, about 14,000 (4.5%) showed an effect of 50% or more. Effects have a minus sign here. The entries come from a sample that favours strong results as a whole.
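Further: peak tail current of the secondary pulse compared with the same well before compound.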

For the test, the target named is human ether-à-go-go-related gene (hERG) potassium channel (human, UniProt Q12809). Kind of test: primary screen, population patch clamp on CHO cells stably expressing hERG; higher = less effect of the substance.
Sequence of human ether-à-go-go-related gene (hERG) potassium channel (Q12809 whole entry, looked up): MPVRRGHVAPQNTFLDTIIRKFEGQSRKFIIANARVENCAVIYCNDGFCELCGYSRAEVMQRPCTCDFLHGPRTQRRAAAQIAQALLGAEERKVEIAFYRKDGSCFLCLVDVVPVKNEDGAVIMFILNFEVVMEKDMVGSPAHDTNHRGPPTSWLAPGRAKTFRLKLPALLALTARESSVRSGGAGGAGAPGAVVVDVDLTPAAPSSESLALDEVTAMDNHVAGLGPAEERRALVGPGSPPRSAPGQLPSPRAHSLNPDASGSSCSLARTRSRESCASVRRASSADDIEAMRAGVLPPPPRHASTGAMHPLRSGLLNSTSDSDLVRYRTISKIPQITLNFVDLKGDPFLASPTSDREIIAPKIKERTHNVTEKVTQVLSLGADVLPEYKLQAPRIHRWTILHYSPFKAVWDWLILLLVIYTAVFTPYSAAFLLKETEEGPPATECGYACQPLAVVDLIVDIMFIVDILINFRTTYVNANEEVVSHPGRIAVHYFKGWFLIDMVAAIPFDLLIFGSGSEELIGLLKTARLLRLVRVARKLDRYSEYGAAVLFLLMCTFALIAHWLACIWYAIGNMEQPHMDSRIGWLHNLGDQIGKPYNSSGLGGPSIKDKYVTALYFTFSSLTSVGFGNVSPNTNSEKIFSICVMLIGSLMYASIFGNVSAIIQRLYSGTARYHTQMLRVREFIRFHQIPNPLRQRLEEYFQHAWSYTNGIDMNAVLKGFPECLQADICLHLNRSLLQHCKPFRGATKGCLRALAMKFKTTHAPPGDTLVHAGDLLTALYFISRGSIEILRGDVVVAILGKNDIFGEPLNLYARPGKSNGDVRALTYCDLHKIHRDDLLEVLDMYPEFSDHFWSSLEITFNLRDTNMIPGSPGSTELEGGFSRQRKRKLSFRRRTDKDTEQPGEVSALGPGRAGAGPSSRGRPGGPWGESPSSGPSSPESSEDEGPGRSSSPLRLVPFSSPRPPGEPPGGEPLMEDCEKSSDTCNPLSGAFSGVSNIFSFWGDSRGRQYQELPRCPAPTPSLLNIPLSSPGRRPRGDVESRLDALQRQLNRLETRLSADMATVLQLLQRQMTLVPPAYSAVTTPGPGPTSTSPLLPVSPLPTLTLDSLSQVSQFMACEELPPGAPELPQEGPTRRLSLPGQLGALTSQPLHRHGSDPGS
`CCN(CC)c1ccc2cc(-c3nc4ccccc4n3C)c(=O)oc2c1`: the “hERG current change (%, negative = inhibition) at 10uM” value came to 22.9%. For `Cc1ccc(-c2nn(-c3cccc(F)c3)cc2CNCc2cccnc2)o1`, the “hERG current change (%, negative = inhibition) at 10uM” value is recorded as -51.6%. For the molecule `CCc1ccc(-c2cc(C)no2)cc1S(=O)(=O)N1CCN(c2ccc(F)cc2)CC1`, the “hERG current change (%, negative = inhibition) at 10uM” value is 7.09%. Consider `CCOC(=O)c1ccc(NC(=O)Nc2ccc3c(c2)OCCO3)cc1`, for which the “hERG current change (%, negative = inhibition) at 10uM” value is 10.6%. Turning to `CCN(CCCNC(=O)c1c(C)cc(=O)oc1C)c1cccc(C)c1`, the “hERG current change (%, negative = inhibition) at 10uM” value was -65.3%. Regarding `COc1ccccc1CN(C)S(=O)(=O)c1cccs1`, the “hERG current change (%, negative = inhibition) at 10uM” value turned out to be 4.72%.

As to `CCOC(=O)N1CCC(Nc2c(N3CCN(c4cccc(C(F)(F)F)c4)CC3)c(=O)c2=O)CC1`, the “hERG current change (%, negative = inhibition) at 10uM” value is -76.8%. For the molecule `Cc1ccc(CS(=O)Cc2ccc(C(=O)NC3CCCCC3)o2)cc1` (stereo not drawn), the “hERG current change (%, negative = inhibition) at 10uM” value is 2.31%. Turning to `COc1ccc2c(C)c(CCC(=O)NCCCN3CCCC3=O)c(=O)oc2c1C`, the “hERG current change (%, negative = inhibition) at 10uM” value amounted to 1.56%. For `c1coc(CN=C2NC(=NCc3ccco3)c3ccccc32)c1`, the “hERG current change (%, negative = inhibition) at 10uM” value was -66.4%. In the case of `CN(C(=O)c1ccccc1OCc1ccc(Cl)cc1)c1ccccc1`, the “hERG current change (%, negative = inhibition) at 10uM” value is on record as -7.03%. Regarding `CCCCC(O)(CCCC)C(=O)N/N=C(\C)c1ccc(Cl)cc1`, the “hERG current change (%, negative = inhibition) at 10uM” value is -66.9%. `O=C(CC(Sc1n[nH]c(-c2ccccc2)n1)c1ccccc1)NCc1ccccc1` (stereo not drawn): the “hERG current change (%, negative = inhibition) at 10uM” value is on record as -16%. With `Cn1c(=O)cc(N2CCCCC2)[nH]c1=O` the figure was 9.92%; with `O=C(Nc1cccc(S(=O)(=O)N2CCCC2)c1)c1ccncc1`, -46.5%; with `Cc1ccc(OCC(O)CN2CCOCC2)c(C)c1.Cl` (stereo not drawn), 20.2%. As to `O=C(NC1CCCN(Cc2ccc(Cl)cc2)C1)c1cccc(F)c1` (stereo not drawn), the “hERG current change (%, negative = inhibition) at 10uM” value was -61.3%.

For the molecule `Cc1cccc(NC(=S)NC2CC3CCCC(C2)N3Cc2cccs2)c1` (stereo not drawn), the “hERG current change (%, negative = inhibition) at 10uM” value is -35.9%. Consider `O=C(NCC(c1ccco1)N1CCc2ccccc2C1)c1ccc(F)cc1` (stereo not drawn), for which the “hERG current change (%, negative = inhibition) at 10uM” value is recorded as -10.7%.

Turning to `CCCN(CCC)CCCNC(=O)c1cn(CC)c2ccc(S(=O)(=O)N(C)C3CCCCC3)cc2c1=O`, the “hERG current change (%, negative = inhibition) at 10uM” value was -74.3%. Turning to `CCCNC(=O)NCCc1ccncc1`, the “hERG current change (%, negative = inhibition) at 10uM” value was 7.09%.

`O=C(C1=C[C@H](c2ccc(C(F)(F)F)cc2)C[C@H](OCCCCO)O1)N1CCOCC1`: the “hERG current change (%, negative = inhibition) at 10uM” value is recorded as -23.7%.

Turning to `CCCCSc1n[nH]c(N)n1`, the “hERG current change (%, negative = inhibition) at 10uM” value was 14%.

`O=C(COC(=O)c1cc(S(=O)(=O)N2CCOCC2)ccc1F)NC1CCCCC1`: the “hERG current change (%, negative = inhibition) at 10uM” value is -2.25%.

For `CCCN1CCc2c(sc(NC(=O)CCS(=O)(=O)c3ccccc3)c2C(N)=O)C1.Cl`, the “hERG current change (%, negative = inhibition) at 10uM” value is listed as -27.3%.

Turning to `Cc1c(N=Cc2c(O)n(Cc3ccccc3)c(=O)[nH]c2=O)c(=O)n(-c2ccccc2)n1C`, the “hERG current change (%, negative = inhibition) at 10uM” value turned out to be -5.81%.

On to `Cc1cc(C)cc(CC2CC(=O)N(c3ccc([N+](=O)[O-])cc3)C2=O)c1` (stereo not drawn), for which the “hERG current change (%, negative = inhibition) at 10uM” value is 9.78%. For `CCN(CC)CCNCc1ccc(Br)cc1OCC(=O)NCc1ccccc1.Cl`, the “hERG current change (%, negative = inhibition) at 10uM” value is given as -67.2%.

For the molecule `C=CCOC(=O)C1=C[C@@H](c2csc3ccccc23)[C@H](CCCO)[C@@H](OCC)O1`, the “hERG current change (%, negative = inhibition) at 10uM” value is -27.7%.

Take `O=C(COC(=O)c1ccccc1)Nc1cccc(S(=O)(=O)N2CCOCC2)c1`: the “hERG current change (%, negative = inhibition) at 10uM” value is -26.5%.

Take `CS(=O)(=O)c1nc(S(=O)(=O)c2ccc(Cl)cc2)c(NCCCN2CCOCC2)s1`: the “hERG current change (%, negative = inhibition) at 10uM” value was -46.8%.

On to `COCCN(CCOC)S(=O)(=O)c1ccc(OC)cc1`, for which the “hERG current change (%, negative = inhibition) at 10uM” value is recorded as 8.79%. With `Cc1cc(C)c2cc(C(=O)N3CCC(C(=O)c4ccc(F)cc4)CC3)[nH]c2c1` the figure was 2.63%; with `CCC(c1nc2ccccc2c(=O)n1CCCn1ccnc1)N1C(=O)c2ccccc2C1=O` (stereo not drawn), -38.8%. Turning to `O=NN1CCN(c2ccncc2S(=O)(=O)N2CCCCC2)CC1`, the “hERG current change (%, negative = inhibition) at 10uM” value is 10.6%. With `C=CCn1c(SCCN2CCCCC2)nc2c1c(=O)[nH]c(=O)n2C`, the “hERG current change (%, negative = inhibition) at 10uM” value is -47.3%. Turning to `O=C(Cn1cnc2c(nnn2Cc2ccccc2)c1=O)NCc1ccccc1Cl`, the “hERG current change (%, negative = inhibition) at 10uM” value is 5.76%. With `COc1ccc2[nH]cc(C(O)CN3CCC(C(N)=O)CC3)c2c1` (stereo not drawn) the figure was 12%; with `O=C(NCc1ccccc1CN1CCCC1)C1CCN(S(=O)(=O)c2ccc(Cl)cc2)CC1`, -69.4%.

`COc1ccc(-c2cn3c(C)c(C(=O)NC(C)C)sc3n2)cc1`: the “hERG current change (%, negative = inhibition) at 10uM” value worked out at 6.65%.

With `C=CCN(c1nc(C)cc(OC)n1)S(=O)(=O)c1ccccc1`, the “hERG current change (%, negative = inhibition) at 10uM” value is listed as -2.09%. As for `O=C(NCCCN1CCN(c2ccccc2F)CC1)Nc1ccccc1[N+](=O)[O-]`, the “hERG current change (%, negative = inhibition) at 10uM” value is given as -72.1%. With `CSc1cccc(CN2CCN(CCc3ccccc3)C(CCO)C2)c1` (stereo not drawn) the figure was -80.4%; with `O=C(COC(=O)C(Cc1ccccc1)NC(=O)c1ccc(Cl)cc1)c1ccc(Cl)cc1` (stereo not drawn), -27.3%.

Take `CCN(C(=O)CSc1nc2cc(Cl)ccc2c(=O)n1CC(C)C)C1CCS(=O)(=O)C1` (stereo not drawn): the “hERG current change (%, negative = inhibition) at 10uM” value was 2.51%.

Regarding `CCOc1ccc(S(=O)(=O)NC(C)C(=O)NCc2ccc3c(c2)OCO3)cc1` (stereo not drawn), the “hERG current change (%, negative = inhibition) at 10uM” value is 2.83%. With `Cc1ccc(-c2csc3nc4c5ccccc5c(NCCCN5CCOCC5)nn4c(=O)c23)cc1` the figure was 2.7%. Regarding `CC1CCCCC1NC(=O)c1ccc(S(=O)(=O)NCC2CCCO2)cc1` (stereo not drawn), the “hERG current change (%, negative = inhibition) at 10uM” value is -10.7%. For `CCOC(=O)CSc1nnc(-c2c[nH]c3ccccc23)n1CC`, the “hERG current change (%, negative = inhibition) at 10uM” value is listed as -10.3%. For the molecule `Cc1ccc(NC(=S)N(CCCN2CCCC2)Cc2cccn2Cc2ccc(Cl)cc2)cc1Cl`, the “hERG current change (%, negative = inhibition) at 10uM” value is on record as 6.99%. For `O=[N+]([O-])c1ccc(CNc2cccc(Cl)c2)s1`, the “hERG current change (%, negative = inhibition) at 10uM” value is recorded as -28.3%. For the molecule `COc1ccc(-n2c(SCc3nnc(-c4ccccc4)o3)nnc2-c2ccccc2)cc1`, the “hERG current change (%, negative = inhibition) at 10uM” value amounted to -29.5%. As for `COc1ccc(OC)c(NC(=O)Cc2coc3ccc4ccccc4c23)c1`, the “hERG current change (%, negative = inhibition) at 10uM” value came out at 0.772%. In the case of `COc1ccc(CNC2CCSc3ccccc32)cc1OC.O=C(O)C(=O)O` (stereo not drawn) it was 9.97%; in that of `CCOC(=O)C(Cc1ccc(Cl)cc1Cl)c1ccno1` (stereo not drawn), 14.3%.

In the case of `CC(=O)N/N=C(\C)c1ccc2c(c1)OCCO2`, the “hERG current change (%, negative = inhibition) at 10uM” value is given as 11%. As for `COc1cccc(-c2nn(-c3ccccc3)cc2CN2CCCO2)c1`, the “hERG current change (%, negative = inhibition) at 10uM” value is recorded as -5.81%.
